# From PubChem BioAssay AID504882 (Broad Institute, 2011)
# In all, about 1,200 compounds went through this assay and about 290 (24%) were called active. Not shown: some 9% with an inconclusive outcome. How the calls were made is not given here. Only a sample is shown. Results with a measured potency or affinity are listed apart.
# Test: cytotoxicity in EBV lymphoblastoid cells, dose response, cytotoxicity control, cell-based, plate reader, cherry-picks, set 2 (AID 504882)
# Details: EBV lymphoblastoid cells (LCL) viability; series mostly up to 19.5 µM
row,Compound,outcome
1,N=C1S/C(=C\c2ccccc2)C(=O)N1c1ccc(F)cc1,inactive
2,CCC(=O)OC1c2ccccc2C(=O)N1Cc1ccccc1 (stereo not given),inactive
3,CC(=O)/C=C/c1ccccc1O,inactive
4,CNc1ccc(Br)cc(C(=O)/C=C/c2cccc(OC)c2)c1=O,inactive
5,CNc1ccc(Br)cc(C(=O)/C=C/c2cc(OC)ccc2OC)c1=O,inactive
6,COC(=O)C1=C(C)N(CCCC(=O)O)C(=O)NC1c1cccc(Cl)c1Cl (stereo not given),inactive
7,O=C(CSc1nnc(NC(=O)c2ccc3c(c2)OCO3)s1)NCc1ccco1,inactive
8,CCOc1ccc(C(=O)Nc2nnc(SCC(=O)NCC3CCCO3)s2)cc1 (stereo not given),inactive
9,COc1ccc(C(=O)OCC(=O)c2c[nH]c3ccccc23)cc1OC,inactive
10,O=C1NC(=O)/C(=C\c2ccc(OCc3cccc(C(=O)O)c3)c(Cl)c2)N1,inactive
11,O=C(CN(Cc1cccs1)C(=O)CNS(=O)(=O)c1ccccc1)NCc1ccco1,inactive
12,Cc1ccc(S(=O)(=O)N2CCN(C(=O)CSc3nnnn3C)C2)cc1,inactive
13,O=C(O)/C=C/c1ccc(Cn2ccnc2)cc1,inactive
14,Cc1ccccc1NC(=O)CN1C(=O)S/C(=C\c2cccn2-c2cccc(C(=O)O)c2)C1=O,inactive
15,CC(C)[C@H](N[C@@H](C)c1ccccc1)c1c(O)ccc2ccccc12,inactive
16,O=C(C1CC1)N1N=C(c2ccc(Br)cc2)CC1(O)C(F)(F)F (stereo not given),inactive
17,CN1CCN(CCOc2ccc(Cc3ccccc3)cc2)CC1,inactive
18,CN(C)S(=O)(=O)c1ccc(Cl)c(C(=O)NCCNC(=O)c2cc(S(=O)(=O)N(C)C)ccc2Cl)c1,inactive
19,CCCc1cc(=O)c2c(O)ccc(OC)c2o1,inactive
20,O=c1cc(C2CCCCC2)[nH]c(=O)[nH]1,inactive
21,CC(=O)OCC(=O)[C@@]1(O)CC[C@H]2[C@@H]3CCC4=CC(=O)CC[C@]4(C)[C@H]3[C@@H](O)C[C@@]21C,inactive
22,O=C(/C=C/Nc1cccc(C(F)(F)F)c1)C(F)(F)F,inactive
23,O=C(CN1CCN(S(=O)(=O)c2ccc(F)cc2)CC1)Nc1cccc(C(F)(F)F)c1,inactive
24,O=C(c1ccco1)N1CCN(S(=O)(=O)/C=C/c2ccccc2)CC1,inactive

row,Compound,outcome
1,O=C(Nc1ncccc1O)c1ccc(S(=O)(=O)NCc2ccco2)cc1,inactive
2,CCOC(=O)C1=C(C)N(C)C(=O)NC1c1ccccc1OC (stereo not given),inactive
3,Cc1cc(=S)[nH]c2ccccc12,inactive
4,CC(=O)Oc1ccc(C(=O)Nc2cccnc2)cc1,inactive
5,CC(C)CCNC(=O)C1CCN(S(=O)(=O)c2ccc3c(c2)CC(C)N3C(=O)C2CC2)CC1 (stereo not given),inactive
6,Cc1ccc2c(c1)N(CC(=O)N1CCCC1)C(=O)c1cccnc1O2,inactive
7,Cc1ccc(S(=O)(=O)N[C@H](C(=O)N2CCC(C(=O)N[C@@H](CC(=O)O)C(=O)O)CC2)C(C)C)cc1,inactive
8,Cc1ccc(NC(=O)c2ccc3c(c2)OCCO3)nc1,inactive
9,Cc1ccc(C(=O)Nc2ccc3c(c2)OCCO3)cc1,inactive
10,COc1ccc(OC)c(NC(=O)COC(=O)COc2ccc(Nc3ccccc3)cc2)c1,inactive
11,Cc1cc(C)c(S(=O)(=O)N2CCN(C(=O)c3ccccc3OCc3c(C)noc3C)CC2)c(C)c1,inactive
12,O=C(NCc1ccccc1Cl)C1CCCN1S(=O)(=O)c1ccc(F)cc1 (stereo not given),inactive
13,Cc1ccc(/C=C/c2nc3ccccc3s2)s1,inactive
14,N/C(=N\OC(=O)c1ccccc1)c1ccccn1,inactive
15,COc1ccc(C=NNc2nc3ccccc3s2)cc1,inactive
16,C[C@@H]1CN([C@@H](C)CO)S(=O)(=O)c2ccc(/C=C/c3ccccc3)cc2O[C@@H]1CN(C)Cc1ccc(C(=O)O)cc1,inactive
17,O=C(NC1=NCCS1)c1cc2ccccc2o1,inactive
18,COc1ccc(C(=O)Nc2nnc(SCC(=O)NC3CC3)s2)cc1,inactive
19,c1ccc(-c2cn3c4c(sc3n2)CCCC4)cc1,inactive
20,Cc1cc(C)n2nc(CC(=O)NC3CCCCCC3)nc2n1,inactive
21,Cc1nc(SCC(=O)c2cccc([N+](=O)[O-])c2)n[nH]1,inactive
22,COc1ccc2cc3c(N)nn(C(=O)c4cccc([N+](=O)[O-])c4)c3nc2c1,inactive
23,CCn1c(SC(C)C)nnc1-c1c[nH]c2ccccc12,inactive
24,CC(=O)c1cccc(NC(=O)Nc2ccc(C(=O)N3CCOCC3)cc2)c1,inactive

row,Compound,outcome
1,COc1ccc(-c2csc(Nc3cccc(C)n3)n2)cc1OC,inactive
2,CC[C@]1(C(=O)OC)[C@H]2C(=O)N(Cc3ccccc3)C(=O)[C@H]2[C@H]2CN=C(SCc3ccc(C#N)cc3)N21,inactive
3,COc1ccc(CN2C(=O)c3cccnc3C2Nc2cc(Cl)ccc2OC)cc1 (stereo not given),inactive
4,Clc1ccc(-c2cn3nc4c(nc3n2)CCCC4)cc1,inactive
5,COCCn1c(SCCN2CCOCC2)nc2c1c(=O)[nH]c(=O)n2C,inactive
6,COc1cc2nc(N3CCN(C(=O)C4CCCO4)CC3)nc(N)c2cc1OC (stereo not given),inactive
7,O=C(Nc1ccc2c(c1)C(=O)OC2)c1ccc(C(F)(F)F)cc1,inactive
8,C/C(=N\Nc1ccc(C(F)(F)F)cc1[N+](=O)[O-])C(C)C,inactive
9,COC(=O)c1ccc2nc(-c3cccc(N)c3)cn2c1,inactive
10,CCOC(=O)Nc1ccc2c(c1)N(C(=O)CN(C)C)c1ccccc1CC2,inactive
11,COc1ccc(-c2nc(C)ncc2-c2ccccc2)c(O)c1,inactive
12,c1ccc(OCCSc2nnc3sc4ccccc4n23)cc1,inactive
13,COc1ccc(N2C(=O)C(=O)/C(=C(/O)c3ccc(C)cc3)C2c2cccnc2)cc1 (stereo not given),inactive
14,O=C1CCCCC1Sc1nnc(-c2ccc3c(c2)OCO3)o1 (stereo not given),inactive
15,COc1ccc(NC(=O)NCCN2CCc3ccccc3C2)cc1,inactive
16,COc1ccc(NC(=O)c2cc3ccccc3oc2=O)cc1,inactive
17,N#Cc1c(NC(=O)CCCC(=O)O)sc2c1CCCCC2,inactive
18,COC(=O)c1c(NC(=O)c2nn(C)cc2Cl)sc2c1CCCC2,inactive
19,NC(=O)c1sc2nc3c(c(-c4ccccc4)c2c1N)CCC3,inactive
20,Cc1ccc(NC(=O)NNS(=O)(=O)c2ccc(Br)cc2)cc1,inactive
21,O=C(CSc1nc2ccccc2c(=O)n1CCCN1CCOCC1)Nc1ccc(Br)cc1,inactive
22,CC(C)(C)c1ccc(C(=O)N2CCC(=O)N(C(CO)Cc3ccccc3)CC2)cc1 (stereo not given),inactive
